# Measured values published in PubChem BioAssay (EPA / NIEHS).
# Several values for one entry are separate records, joined by “and”; a condition that tells them apart may be missing. Identical values can stand only once. Records with an inconclusive call do not appear. A structure can be active in one record and inactive in another. Activity calls are given as the source filed them. How the source made its calls, unless noted: active means hit-call score of the fitted dose curve at least 0.9, where 1 is the maximum; inactive means score below 0.9.
# Columns and labels:
# [1] = ATG_PBREM_CIS: Attagene CIS-FACTORIAL HepG2 Assay for human Phenobarbital-responsive Enhancer Module (PBREM) (AID 2282955); conditions: HepG2 PBREM cis-reporter, Attagene multiplexed transcription; actives raise or lower the signal
# Outline: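 Endogenous transcription factors in human liver HepG2 cells drive a PBREM cis-element reporter, whose transcript level after 24 h treatment is quantified by RT-PCR with capillary electrophoresis; activity fitted in both directions against DMSO.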
# [2] = target: Paired box protein Pax-6 (Homo sapiens) (UniProt P26367); experiment: ATG_Pax6_CIS: Attagene CIS-FACTORIAL HepG2 Assay for human Paired Box 6 (PAX6) (AID 2282956); conditions: HepG2 CIS-FACTORIAL PAX6 reporter transcription, RNA readout; actives raise or lower the signal
# Paired box protein Pax-6 (Homo sapiens), sequence (P26367 whole entry, looked up): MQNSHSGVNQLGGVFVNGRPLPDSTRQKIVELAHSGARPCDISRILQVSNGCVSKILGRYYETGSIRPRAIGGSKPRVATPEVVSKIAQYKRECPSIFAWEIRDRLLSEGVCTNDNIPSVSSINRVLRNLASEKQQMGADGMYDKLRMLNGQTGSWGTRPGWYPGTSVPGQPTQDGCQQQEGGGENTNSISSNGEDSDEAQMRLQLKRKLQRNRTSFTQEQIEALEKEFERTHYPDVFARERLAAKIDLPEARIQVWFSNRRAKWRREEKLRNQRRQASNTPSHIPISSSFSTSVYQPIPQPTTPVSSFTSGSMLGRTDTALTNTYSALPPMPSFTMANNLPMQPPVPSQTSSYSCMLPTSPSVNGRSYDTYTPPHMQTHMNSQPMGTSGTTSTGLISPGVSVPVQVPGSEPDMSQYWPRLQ
# Outline: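 Transient MRTU transfection of HepG2 → compound exposure 24 h → TriZol RNA, oligo(dT) RT → PCR, 6-FAM primer extension, HpaI cut → capillary electrophoresis; activity fitted both directions against DMSO.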
# [3] = ATG_PXRE_CIS: Attagene CIS-FACTORIAL HepG2 Assay for human Pregnane X Receptor Element (PXRE) (AID 2282957); conditions: HepG2 Attagene CIS-FACTORIAL PXRE reporter, mRNA; actives raise or lower the signal
# Outline: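 Cells: HepG2, transiently transfected reporter units under cis promoter control. Exposure: 24 h. Detection: reporter mRNA via RT-PCR/CE fluorescence; bidirectional fitting, DMSO-referenced.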
# [4] = ATG_PPRE_CIS: Attagene CIS-FACTORIAL HepG2 Assay for human Peroxisome Proliferator-activated Response Element (PPRE) (AID 2282958); conditions: HepG2 PPRE cis-element reporter, Attagene transcription factor profiling; actives raise or lower the signal
# Outline: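 HepG2, transient MRTU transfection (cis promoter elements, endogenous TFs). 24 h dosing. RNA → oligo(dT) RT → PCR → 6-FAM primer extension → HpaI digest → CE. Bidirectional fit vs DMSO.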
# [5] = ATG_RORE_CIS: Attagene CIS-FACTORIAL HepG2 Assay for human RAR-related Orphan Receptor Element (RORE) (AID 2282959); conditions: HepG2 Attagene cis-factorial RORE reporter, mRNA; actives raise or lower the signal
# Outline: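 Transient MRTU transfection of human HepG2 liver cells (FuGene 6); 24 h compound exposure; TriZol RNA, oligo(dT) RT, PCR, FAM labeling, HpaI cut, CE fragment analysis. DMSO = negative control/baseline.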
# [6] = ATG_Sox_CIS: Attagene CIS-FACTORIAL HepG2 Assay for human SRY-box transcription factor (SOX) (AID 2282960); conditions: HepG2 Attagene cis-factorial SOX reporter, mRNA; actives raise or lower the signal
# Outline: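 Endogenous factor activity in human liver HepG2 cells carrying transfected cis-regulated reporter units. RNA taken 24 h post-dose, reverse-transcribed, PCR-amplified and sized by capillary electrophoresis. Gain or loss of signal fitted relative to DMSO.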
# [7] = target: Transcription factor Sp1 (Homo sapiens) (UniProt P08047); experiment: ATG_Sp1_CIS: Attagene CIS-FACTORIAL HepG2 Assay for human Specificity Protein 1 (Sp1) (AID 2282961); conditions: HepG2 Sp1 cis-reporter transcription, actives raise or lower the signal
# Transcription factor Sp1 (Homo sapiens), sequence (P08047 whole entry, looked up): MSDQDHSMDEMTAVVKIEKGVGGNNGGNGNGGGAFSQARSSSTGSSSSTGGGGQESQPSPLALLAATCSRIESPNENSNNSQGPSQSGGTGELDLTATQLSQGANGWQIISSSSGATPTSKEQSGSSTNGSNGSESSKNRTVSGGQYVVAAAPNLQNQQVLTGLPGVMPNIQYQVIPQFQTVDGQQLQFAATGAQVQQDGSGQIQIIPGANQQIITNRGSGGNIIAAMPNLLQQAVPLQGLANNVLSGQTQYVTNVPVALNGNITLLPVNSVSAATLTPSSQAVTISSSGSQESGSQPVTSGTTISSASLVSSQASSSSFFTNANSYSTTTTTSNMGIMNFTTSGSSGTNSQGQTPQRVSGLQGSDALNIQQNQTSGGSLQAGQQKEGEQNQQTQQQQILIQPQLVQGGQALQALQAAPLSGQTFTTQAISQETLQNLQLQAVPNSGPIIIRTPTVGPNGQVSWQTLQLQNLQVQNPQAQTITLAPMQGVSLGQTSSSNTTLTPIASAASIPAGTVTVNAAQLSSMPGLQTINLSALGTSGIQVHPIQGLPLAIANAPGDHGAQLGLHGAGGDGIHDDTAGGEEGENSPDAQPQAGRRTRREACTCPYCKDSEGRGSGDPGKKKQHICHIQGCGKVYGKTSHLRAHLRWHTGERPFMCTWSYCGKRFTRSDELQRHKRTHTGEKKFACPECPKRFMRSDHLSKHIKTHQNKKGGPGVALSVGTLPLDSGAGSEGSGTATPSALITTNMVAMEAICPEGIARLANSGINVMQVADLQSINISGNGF
# Outline: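 Transient MRTU-transfected HepG2, 24 h compound exposure. Total RNA → oligo(dT) RT → PCR of reporter → 6-FAM primer extension → HpaI digest → CE. Endpoint fitted both directions vs DMSO.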
# [8] = target: Signal transducer and activator of transcription 3 (Homo sapiens) (UniProt P40763); experiment: ATG_STAT3_CIS: Attagene CIS-FACTORIAL HepG2 Assay for human Signal Transducer and Activator of Transcription 3 (STAT3) (AID 2282963); conditions: HepG2, Attagene cis-factorial STAT3 reporter transcription; actives raise or lower the signal
# Signal transducer and activator of transcription 3 (Homo sapiens), sequence (P40763 whole entry, looked up): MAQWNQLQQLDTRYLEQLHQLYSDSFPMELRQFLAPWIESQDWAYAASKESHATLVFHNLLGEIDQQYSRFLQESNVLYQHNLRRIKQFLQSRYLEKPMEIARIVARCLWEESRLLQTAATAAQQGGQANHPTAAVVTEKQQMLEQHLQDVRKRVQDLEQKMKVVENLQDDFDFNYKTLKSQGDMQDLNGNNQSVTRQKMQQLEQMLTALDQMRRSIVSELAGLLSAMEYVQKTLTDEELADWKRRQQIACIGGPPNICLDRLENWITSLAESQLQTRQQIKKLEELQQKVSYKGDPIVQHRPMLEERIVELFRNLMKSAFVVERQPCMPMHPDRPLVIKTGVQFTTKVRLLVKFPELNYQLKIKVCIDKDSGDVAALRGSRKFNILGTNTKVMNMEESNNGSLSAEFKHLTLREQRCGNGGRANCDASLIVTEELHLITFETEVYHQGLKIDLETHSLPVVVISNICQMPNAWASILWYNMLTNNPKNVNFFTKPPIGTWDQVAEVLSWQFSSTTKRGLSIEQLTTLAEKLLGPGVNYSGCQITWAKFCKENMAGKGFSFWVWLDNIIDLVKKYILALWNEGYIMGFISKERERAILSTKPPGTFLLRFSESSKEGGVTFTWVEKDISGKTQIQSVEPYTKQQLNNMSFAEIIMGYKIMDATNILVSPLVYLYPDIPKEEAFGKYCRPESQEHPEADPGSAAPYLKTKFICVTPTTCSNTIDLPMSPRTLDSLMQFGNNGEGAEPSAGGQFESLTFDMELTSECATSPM
# Outline: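 Transcript-level reporter assay. HepG2 transient MRTU transfection, 24 h exposure, fluorescence detection after RT-PCR and CE; DMSO baseline.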
# [9] = ATG_TA_CIS: Attagene CIS-FACTORIAL HepG2 Assay for human TA Basal Promoter (AID 2282964); conditions: HepG2 Attagene CIS-factorial TA basal promoter reporter; actives raise or lower the signal
# Outline: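 Background internal-marker endpoint from a 52-component HepG2 cis-reporter panel. Cells treated 24 h; reporter transcripts quantified via RT-PCR and CE fluorescence against DMSO baseline.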
# [10] = ATG_TCF_b_cat_CIS: Attagene CIS-FACTORIAL HepG2 Assay for human T-Cell-Factor with beta-catenin (TCF/b-cat) (AID 2282965); conditions: HepG2 TCF/beta-catenin cis-reporter transcription, actives raise or lower the signal
# Outline: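 HepG2 cells transiently transfected with multiple cis-promoter-regulated reporter transcription units, so endogenous transcription factor activity is measured. Reporter mRNA read 24 hours after dosing by RT-PCR, fluorescent labelling and capillary electrophoresis; bidirectional fitting against DMSO.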
# [11] = ATG_TAL_CIS: Attagene CIS-FACTORIAL HepG2 Assay for human TAL Basal Promoter (AID 2282966); conditions: HepG2 Attagene cis-factorial TAL promoter reporter; actives raise or lower the signal;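 further: background control endpoint measuring basal TAL promoter reporter mRNA not a specific factor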
# Outline: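 RT-PCR plus capillary electrophoresis quantifies reporter mRNA induction in transiently transfected HepG2 cells after 24 h chemical treatment. DMSO serves as negative control and baseline for bidirectional fitting.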
# [12] = ATG_TGFb_CIS: Attagene CIS-FACTORIAL HepG2 Assay for human Transforming Growth Factor (TGF) (AID 2282967); conditions: HepG2 Attagene CIS TGFb reporter, mRNA transcription; actives raise or lower the signal
# Outline: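 Liver HepG2 line, cis-factorial reporter panel, 24 h dosing. Quantitation: RT-PCR products labeled with 6-FAM, cut with HpaI, resolved by capillary electrophoresis; DMSO-referenced bidirectional analysis.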
# [13] = ATG_VDRE_CIS: Attagene CIS-FACTORIAL HepG2 Assay for human Vitamin D Receptor Element (VDRE) (AID 2282968); conditions: HepG2 VDRE cis-reporter transcription, actives raise or lower the signal
# Outline: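 RT-PCR/CE readout of reporter mRNA; HepG2, transient transfection, 24 h dosing; DMSO baseline; bidirectional analysis.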
# [14] = target: Nuclear receptor subfamily 1 group I member 3 (Homo sapiens) (UniProt Q14994); experiment: ATG_CAR_TRANS: Attagene TRANS-FACTORIAL HepG2 Assay for human Constitutive Androstane Receptor (CAR) (AID 2282969; active means hit-call score of the fitted dose curve at least 0.9, where 1 is the maximum;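 further: activators raise reporter mRNA above DMSO so AC50 marks induction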); conditions: HepG2 Attagene TRANS-FACTORIAL CAR reporter
# Nuclear receptor subfamily 1 group I member 3 (Homo sapiens), sequence (Q14994 whole entry, looked up, the tested form may be a part): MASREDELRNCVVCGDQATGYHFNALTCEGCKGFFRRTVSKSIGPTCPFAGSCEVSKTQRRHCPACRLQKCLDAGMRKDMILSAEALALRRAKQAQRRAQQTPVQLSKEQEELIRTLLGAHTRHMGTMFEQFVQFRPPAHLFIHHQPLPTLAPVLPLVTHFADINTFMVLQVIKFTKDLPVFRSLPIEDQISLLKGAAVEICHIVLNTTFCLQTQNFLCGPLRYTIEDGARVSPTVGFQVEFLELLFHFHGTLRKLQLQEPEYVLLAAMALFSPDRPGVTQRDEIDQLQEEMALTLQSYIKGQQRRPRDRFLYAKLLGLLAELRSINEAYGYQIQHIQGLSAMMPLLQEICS
# Outline: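 HepG2 cells transiently transfected with multiplexed GAL4-UAS reporter units expressing chimeric NR-Gal4 proteins; compound exposure 24 h. Reporter mRNA measured by RT-PCR, 6-FAM labelling, HpaI digestion and capillary electrophoresis; gain-of-signal fitted against DMSO baseline.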
# [15] = target: Estrogen receptor (Homo sapiens) (UniProt P03372); experiment: ATG_ERa_TRANS: Attagene TRANS-FACTORIAL HepG2 Assay for human Estrogen Receptor alpha (ERa) (AID 2282970; active means hit-call score of the fitted dose curve at least 0.9, where 1 is the maximum); conditions: HepG2 Attagene TRANS ERa GAL4 reporter, mRNA
# Estrogen receptor (Homo sapiens), sequence (P03372 whole entry, looked up, the tested form may be a part): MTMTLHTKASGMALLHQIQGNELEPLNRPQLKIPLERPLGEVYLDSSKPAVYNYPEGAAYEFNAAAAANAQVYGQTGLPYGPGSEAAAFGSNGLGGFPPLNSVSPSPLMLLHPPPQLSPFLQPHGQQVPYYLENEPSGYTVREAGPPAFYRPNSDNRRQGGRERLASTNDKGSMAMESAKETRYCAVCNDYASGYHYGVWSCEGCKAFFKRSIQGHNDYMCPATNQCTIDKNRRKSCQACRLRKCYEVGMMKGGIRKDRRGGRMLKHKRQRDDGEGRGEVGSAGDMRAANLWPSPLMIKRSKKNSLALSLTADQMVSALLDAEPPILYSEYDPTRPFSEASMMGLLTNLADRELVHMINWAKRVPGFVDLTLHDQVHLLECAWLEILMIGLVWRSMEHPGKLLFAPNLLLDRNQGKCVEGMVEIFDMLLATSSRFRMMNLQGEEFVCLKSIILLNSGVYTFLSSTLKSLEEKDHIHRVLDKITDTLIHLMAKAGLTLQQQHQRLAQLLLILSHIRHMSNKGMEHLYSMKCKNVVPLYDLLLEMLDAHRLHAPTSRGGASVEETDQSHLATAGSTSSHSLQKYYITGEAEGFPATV
# Outline: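 Cells: HepG2, transiently transfected. Construct: GAL4-UAS reporter units regulated by exogenous NR-Gal4 chimeras. Time: 24 h. Detection: reporter mRNA by RT-PCR, capillary electrophoresis, fluorescence. Baseline: DMSO, upward fitting.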
# [16] = target: Steroid hormone receptor ERR1 (Homo sapiens) (UniProt P11474); experiment: ATG_ERRa_TRANS: Attagene TRANS-FACTORIAL HepG2 Assay for human Estrogen-Related Receptor alpha (ERRa) (AID 2282971; active means hit-call score of the fitted dose curve at least 0.9, where 1 is the maximum); conditions: HepG2 Attagene TRANS reporter, ERRa transactivation
# Steroid hormone receptor ERR1 (Homo sapiens), sequence (P11474 whole entry, looked up, the tested form may be a part): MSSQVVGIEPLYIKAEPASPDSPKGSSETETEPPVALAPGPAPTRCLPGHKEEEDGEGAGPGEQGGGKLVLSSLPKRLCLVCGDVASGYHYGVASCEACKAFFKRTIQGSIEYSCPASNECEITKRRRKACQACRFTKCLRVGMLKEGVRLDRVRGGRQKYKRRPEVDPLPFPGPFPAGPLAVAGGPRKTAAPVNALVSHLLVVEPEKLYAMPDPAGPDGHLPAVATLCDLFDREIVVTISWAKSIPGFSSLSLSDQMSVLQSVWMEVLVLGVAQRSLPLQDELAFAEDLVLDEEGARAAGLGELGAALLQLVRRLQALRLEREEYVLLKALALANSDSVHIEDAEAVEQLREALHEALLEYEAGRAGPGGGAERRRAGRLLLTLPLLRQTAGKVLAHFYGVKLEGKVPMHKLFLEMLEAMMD
# Outline: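 Reporter transcripts from ERRa-Gal4 chimera activity measured in transiently transfected human HepG2 cells 24 hours after dosing, using RT-PCR with 6-FAM primer extension, HpaI digestion and capillary electrophoresis; DMSO is baseline.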
# [17] = target: X-box-binding protein 1 (Homo sapiens) (UniProt P17861); experiment: ATG_Xbp1_CIS: Attagene CIS-FACTORIAL HepG2 Assay for human X-box Binding Protein 1 (XBP1) (AID 2282972); conditions: HepG2 XBP1 cis-element reporter, Attagene multiplex; actives raise or lower the signal
# X-box-binding protein 1 (Homo sapiens), sequence (P17861 whole entry, looked up): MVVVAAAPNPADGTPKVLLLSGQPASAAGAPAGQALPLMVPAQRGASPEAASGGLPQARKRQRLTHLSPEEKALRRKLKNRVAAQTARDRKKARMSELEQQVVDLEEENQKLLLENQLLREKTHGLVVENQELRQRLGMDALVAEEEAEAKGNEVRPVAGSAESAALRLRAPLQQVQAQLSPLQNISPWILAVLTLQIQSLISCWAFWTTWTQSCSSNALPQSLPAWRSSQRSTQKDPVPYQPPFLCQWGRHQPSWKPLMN
# Outline: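 HepG2, transient MRTU transfection (cis-promoter driven), 24 h compound exposure. Total RNA → oligo(dT) RT → PCR → 6-FAM labeling → HpaI cut → CE. Bidirectional fit vs DMSO.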
# [18] = ATG_SREBP_CIS: Attagene CIS-FACTORIAL HepG2 Assay for human Sterol Regulatory Element Binding (SREBP) (AID 2282962); conditions: HepG2 Attagene cis-factorial SREBP reporter, mRNA; actives raise or lower the signal
# Outline: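 Transfected HepG2 (cis-regulated reporter library, endogenous TFs) → compound 24 h → total RNA → oligo(dT) RT → reporter-specific PCR → FAM primer extension, HpaI cut → CE fluorescence. Fit bidirectional vs DMSO.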
# [19] = ATG_M_19_TRANS: Attagene TRANS-FACTORIAL HepG2 Assay for M19 Transcription Factor (Internal Marker) (AID 2282974; active means hit-call score of the fitted dose curve at least 0.9, where 1 is the maximum); conditions: HepG2 Attagene TRANS-FACTORIAL M19 internal marker reporter
# Outline: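 Fluorescence of 6-FAM-labelled reporter cDNA fragments, separated by capillary electrophoresis, served as the readout. These derived from HepG2 cells carrying transfected GAL4-UAS reporter units after 24 h dosing, with DMSO as negative control.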
smiles,measurement,setting,value
CCCCNC(=O)OCC#CI,AC50,[1],25.9 µM (active)
same,outcome,[1],inactive
same,AC50,[2],32.7 µM (active)
same,outcome,[2],inactive
same,AC50,[3],48.6 µM (active) and 1.56 µM (active) and 1.73 µM (active)
same,AC50,[4],26.3 µM (active)
same,outcome,[4],inactive
same,AC50,[5],27.3 µM (active)
same,outcome,[5],inactive
same,AC50,[6],26.5 µM (active)
same,outcome,[6],inactive
same,AC50,[7],31.9 µM (active)
same,outcome,[7],inactive
same,AC50,[8],60.2 µM (active)
same,outcome,[8],inactive
same,AC50,[9],27.7 µM (active)
same,outcome,[9],inactive
same,AC50,[10],26.8 µM (active)
same,outcome,[10],inactive
same,outcome,[11],inactive
same,AC50,[12],25.4 µM (active)
same,outcome,[12],inactive
same,AC50,[13],37 µM (active)
same,outcome,[13],inactive
same,outcome,[14],inactive
same,AC50,[15],25.4 µM (active)
same,outcome,[15],inactive
same,outcome,[16],inactive
same,AC50,[17],45.5 µM (active)
same,outcome,[17],inactive
C=CCC1=C(C)C(OC(=O)C2C(C=C(C)C)C2(C)C)CC1=O (stereo not drawn),outcome,[1],inactive
same,AC50,[2],64.5 µM (active) [middle of 4 runs]
same,outcome,[2],inactive
same,AC50,[3],566 nM (active) [middle of 6 runs]
same,AC50,[5],27.2 µM (active) [middle of 4 runs]
same,outcome,[5],inactive
same,AC50,[6],90.4 µM (active) and 105 µM (active)
same,outcome,[6],inactive
same,AC50,[7],54.2 µM (active) [middle of 5 runs]
same,outcome,[7],inactive
same,outcome,[18],inactive
same,outcome,[8],inactive
same,AC50,[9],30.9 µM (active) and 52.5 µM (active) and 74.7 µM (active)
same,outcome,[9],inactive
same,AC50,[10],48.8 µM (active) [middle of 5 runs]
same,outcome,[10],inactive
same,AC50,[11],105 µM (active)
same,outcome,[11],inactive
same,AC50,[12],178 µM (active)
same,outcome,[12],inactive
same,outcome,[13],inactive
same,outcome,[14],inactive
same,AC50,[15],26.8 µM (active)
same,outcome,[15],inactive
same,outcome,[16],inactive
same,AC50,[17],53.5 µM (active) [middle of 5 runs]
same,outcome,[17],inactive
same,outcome,[19],inactive
